# Measurements from PubChem BioAssay AID1159580 (chemical genetic matrix, 2015).
# In all, about 5,500 compounds went through this assay and about 2,000 (36%) were called active. Inconclusive results (about 18%) are left out. The list shows a part of the results. Values without a mark were called inactive. No stated cut-off is given here; in the data, active means normalized growth mostly below about 0.91 (no sharp cut-off); inconclusive means no clear call, values can overlap the other calls; inactive means mostly above about 0.92.
# Assay: chemical genetic growth profiling, strain panel (AID 1159580);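 further: tested at 20 µM; growth read once vehicle control cultures reached saturation at 30 °C; 1 = growth at the plate median or of vehicle wells; lower values mean less growth of the strain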
# Details: growth OD
smiles,measurement,setting,value
CN(C)CC/C=C1\c2ccccc2Sc2ccc(Cl)cc21,normalized growth,"S. cerevisiae deletion strains, locus YJR043C, strain POL32, active compounds read low",1.03
same,normalized growth,"S. cerevisiae deletion strains, locus YJR066W, strain TOR1, active compounds read low",0.815 (active)
same,normalized growth,"S. cerevisiae deletion strains, locus YJR075W, strain HOC1, active compounds read low",0.884
same,normalized growth,"S. cerevisiae deletion strains, locus YKL009W, strain mrt4, active compounds read low",0.989
same,normalized growth,"S. cerevisiae deletion strains, locus YKL068W, active compounds read low",1.01
same,normalized growth,"S. cerevisiae deletion strains, locus YKL085W, strain MDH1 (second series), active compounds read low",1.03
same,normalized growth,"S. cerevisiae deletion strains, locus YKL085W, strain MDH1, active compounds read low",1.03
same,normalized growth,"S. cerevisiae deletion strains, locus YKL160W, strain elf1, active compounds read low",0.867 (active)
same,normalized growth,"S. cerevisiae deletion strains, locus YKL190W, strain CNB1, active compounds read low",0.982
same,normalized growth,"S. cerevisiae deletion strains, locus YKR026C, strain gcn3, active compounds read low",0.992
same,normalized growth,"S. cerevisiae deletion strains, locus YKR091W, strain srl3, active compounds read low",0.987
same,normalized growth,"S. cerevisiae deletion strains, locus YLL001W, strain dnm1, active compounds read low",0.904
same,normalized growth,"S. cerevisiae deletion strains, locus YLL026W, active compounds read low",0.981
same,normalized growth,"S. cerevisiae deletion strains, locus YLL041C, strain sdh2, active compounds read low",0.993
same,normalized growth,"S. cerevisiae deletion strains, locus YLR027C, strain aat2, active compounds read low",0.881 (active)
same,normalized growth,"S. cerevisiae deletion strains, locus YLR039C, strain RIC1, active compounds read low",1.5 [resistant] (active)
same,normalized growth,"S. cerevisiae deletion strains, locus YLR058C, strain SHM2, active compounds read low",0.933
same,normalized growth,"S. cerevisiae deletion strains, locus YLR102C, strain apc9, active compounds read low",1.02
same,normalized growth,"S. cerevisiae deletion strains, locus YLR113W, strain HOG1, active compounds read low",0.915
same,normalized growth,"S. cerevisiae deletion strains, locus YLR221C, strain rsa3, active compounds read low",0.947
same,normalized growth,"S. cerevisiae deletion strains, locus YLR258W, strain gsy2, active compounds read low",0.894 (active)
same,normalized growth,"S. cerevisiae deletion strains, locus YLR262C, strain YPT6 (second series), active compounds read low",1.1
same,normalized growth,"S. cerevisiae deletion strains, locus YLR262C, strain YPT6, active compounds read low",1.62 [resistant] (active)
same,normalized growth,"S. cerevisiae deletion strains, locus YLR268W, strain sec22, active compounds read low",1.01
same,normalized growth,"S. cerevisiae deletion strains, locus YLR320W, strain mms22, active compounds read low",0.951
same,normalized growth,"S. cerevisiae deletion strains, locus YLR330W, strain CHS5, active compounds read low",0.999
same,normalized growth,"S. cerevisiae deletion strains, locus YLR342W, strain FKS1 (second series), active compounds read low",0.667 (active)
same,normalized growth,"S. cerevisiae deletion strains, locus YLR342W, strain FKS1, active compounds read low",0.724 (active)
same,normalized growth,"S. cerevisiae deletion strains, locus YLR357W, strain rsc2, active compounds read low",0.935
same,normalized growth,"S. cerevisiae deletion strains, locus YLR370C, strain arc18, active compounds read low",0.749 (active)
same,normalized growth,"S. cerevisiae deletion strains, locus YLR371W, strain rom2, active compounds read low",1.01
same,normalized growth,"S. cerevisiae deletion strains, locus YLR384C, strain iki3, active compounds read low",0.987
same,normalized growth,"S. cerevisiae deletion strains, locus YLR418C, strain cdc73, active compounds read low",0.661 (active)
same,normalized growth,"S. cerevisiae deletion strains, locus YML016C, strain PPZ1, active compounds read low",0.994
same,normalized growth,"S. cerevisiae deletion strains, locus YML032C, strain rad52, active compounds read low",0.947
same,normalized growth,"S. cerevisiae deletion strains, locus YML120C, strain ndi1, active compounds read low",0.998
same,normalized growth,"S. cerevisiae deletion strains, locus YML124C, strain tub3, active compounds read low",1.02
same,normalized growth,"S. cerevisiae deletion strains, locus YMR058W, strain fet3, active compounds read low",0.775 (active)
same,normalized growth,"S. cerevisiae deletion strains, locus YMR078C, strain ctf18, active compounds read low",1.02
same,normalized growth,"S. cerevisiae deletion strains, locus YMR125W, strain sto1, active compounds read low",0.923
same,normalized growth,"S. cerevisiae deletion strains, locus YMR129W, active compounds read low",1
same,normalized growth,"S. cerevisiae deletion strains, locus YMR205C, strain PFK2, active compounds read low",0.921
same,normalized growth,"S. cerevisiae deletion strains, locus YMR223W, strain ubp8, active compounds read low",0.935
same,normalized growth,"S. cerevisiae deletion strains, locus YMR231W, strain pep5, active compounds read low",0.0779 (active)
same,normalized growth,"S. cerevisiae deletion strains, locus YMR307W, strain GAS1, active compounds read low",0.903
same,normalized growth,"S. cerevisiae deletion strains, locus YNL067W, strain RPL9B, active compounds read low",0.929
same,normalized growth,"S. cerevisiae deletion strains, locus YNL071W, strain lat1, active compounds read low",0.934
same,normalized growth,"S. cerevisiae deletion strains, locus YNL183C, strain NPR1, active compounds read low",0.872
same,normalized growth,"S. cerevisiae deletion strains, locus YNL209W, strain ssb2, active compounds read low",0.665 (active)
same,normalized growth,"S. cerevisiae deletion strains, locus YNL233W, strain BNI4, active compounds read low",0.891
same,normalized growth,"S. cerevisiae deletion strains, locus YNL248C, strain rpa49, active compounds read low",0.917
same,normalized growth,"S. cerevisiae deletion strains, locus YNL250W, strain rad50, active compounds read low",1.03
same,normalized growth,"S. cerevisiae deletion strains, locus YNL271C, strain bni1, active compounds read low",1.01
same,normalized growth,"S. cerevisiae deletion strains, locus YNL298W, strain CLA4, active compounds read low",1
same,normalized growth,"S. cerevisiae deletion strains, locus YNL307C, strain MCK1, active compounds read low",0.999
same,normalized growth,"S. cerevisiae deletion strains, locus YNL322C, strain KRE1 (second series), active compounds read low",1.03
same,normalized growth,"S. cerevisiae deletion strains, locus YNR049C, strain mso1, active compounds read low",0.996
same,normalized growth,"S. cerevisiae deletion strains, locus YNR052C, strain pop2, active compounds read low",0.964
same,normalized growth,"S. cerevisiae deletion strains, locus YOL006C, strain TOP1, active compounds read low",0.42 (active)
same,normalized growth,"S. cerevisiae deletion strains, locus YOL012C, strain htz1",1.87
same,normalized growth,"S. cerevisiae deletion strains, locus YOL147C, strain pex11, active compounds read low",1.02
same,normalized growth,"S. cerevisiae deletion strains, locus YOR001W, strain rrp6, active compounds read low",0.935
same,normalized growth,"S. cerevisiae deletion strains, locus YOR061W, strain CKA2, active compounds read low",0.941
same,normalized growth,"S. cerevisiae deletion strains, locus YOR069W, strain VPS5, active compounds read low",1
same,normalized growth,"S. cerevisiae deletion strains, locus YOR070C, strain gyp1, active compounds read low",0.804 (active)
same,normalized growth,"S. cerevisiae deletion strains, locus YOR080W, strain dia2, active compounds read low",0.975
same,normalized growth,"S. cerevisiae deletion strains, locus YOR083W, strain WHI5, active compounds read low",0.735 (active)
same,normalized growth,"S. cerevisiae deletion strains, locus YOR106W, strain vam3, active compounds read low",0.393 (active)
same,normalized growth,"S. cerevisiae deletion strains, locus YOR136W, strain idh2, active compounds read low",1.02
same,normalized growth,"S. cerevisiae deletion strains, locus YOR144C, strain elg1, active compounds read low",1.01
same,normalized growth,"S. cerevisiae deletion strains, locus YOR184W, strain ser1, active compounds read low",1.06
same,normalized growth,"S. cerevisiae deletion strains, locus YOR231W, strain MKK1, active compounds read low",0.869
same,normalized growth,"S. cerevisiae deletion strains, locus YOR265W, strain rbl2, active compounds read low",0.974
same,normalized growth,"S. cerevisiae deletion strains, locus YOR270C, strain vph1, active compounds read low",0.41 (active)
same,normalized growth,"S. cerevisiae deletion strains, locus YOR290C, strain snf2, active compounds read low",0.818 (active)
same,normalized growth,"S. cerevisiae deletion strains, locus YOR316C, strain cot1, active compounds read low",1.02
same,normalized growth,"S. cerevisiae deletion strains, locus YPL051W, strain arl3, active compounds read low",0.76 (active)
same,normalized growth,"S. cerevisiae deletion strains, locus YPL078C, strain atp4, active compounds read low",0.835 (active)
same,normalized growth,"S. cerevisiae deletion strains, locus YPL106C, strain sse1, active compounds read low",0.802 (active)
same,normalized growth,"S. cerevisiae deletion strains, locus YPL240C, strain hsp82, active compounds read low",0.981
same,normalized growth,"S. cerevisiae deletion strains, locus YPL241C, strain CIN2, active compounds read low",1.01
same,normalized growth,"S. cerevisiae deletion strains, locus YPL256C, strain CLN2, active compounds read low",0.95
same,normalized growth,"S. cerevisiae deletion strains, locus YPR119W, strain clb2, active compounds read low",1.03
same,normalized growth,"S. cerevisiae deletion strains, locus YPR141C, strain kar3, active compounds read low",1.02
same,normalized growth,"S. cerevisiae deletion strains, locus YPR163C, strain tif3, active compounds read low",0.827 (active)
same,normalized growth,"S. cerevisiae deletion strains, locus YPR167C, strain met16, active compounds read low",1.01
same,normalized growth,"S. cerevisiae deletion strains, strain wtn01, active compounds read low",0.937
same,normalized growth,"S. cerevisiae strains, strain wild type, active compounds read low",0.956
